BRCT inh green = BRCA1 BRCT-phosphoprotein interaction inhibition; P38398; BRCA1 BRCT-phosphopeptide binding, green fluorescence polarization; Potency, µM (series often up to 76.9 µM), inactives show top-dose activity change, negative = inhibition, usual class: inhibitors; 0.05% of 75,000 active;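 note: potency is the fitted concentration of half-maximal effect; plate controls were peptide without protein for full effect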
Target sequence (P38398 whole entry, looked up): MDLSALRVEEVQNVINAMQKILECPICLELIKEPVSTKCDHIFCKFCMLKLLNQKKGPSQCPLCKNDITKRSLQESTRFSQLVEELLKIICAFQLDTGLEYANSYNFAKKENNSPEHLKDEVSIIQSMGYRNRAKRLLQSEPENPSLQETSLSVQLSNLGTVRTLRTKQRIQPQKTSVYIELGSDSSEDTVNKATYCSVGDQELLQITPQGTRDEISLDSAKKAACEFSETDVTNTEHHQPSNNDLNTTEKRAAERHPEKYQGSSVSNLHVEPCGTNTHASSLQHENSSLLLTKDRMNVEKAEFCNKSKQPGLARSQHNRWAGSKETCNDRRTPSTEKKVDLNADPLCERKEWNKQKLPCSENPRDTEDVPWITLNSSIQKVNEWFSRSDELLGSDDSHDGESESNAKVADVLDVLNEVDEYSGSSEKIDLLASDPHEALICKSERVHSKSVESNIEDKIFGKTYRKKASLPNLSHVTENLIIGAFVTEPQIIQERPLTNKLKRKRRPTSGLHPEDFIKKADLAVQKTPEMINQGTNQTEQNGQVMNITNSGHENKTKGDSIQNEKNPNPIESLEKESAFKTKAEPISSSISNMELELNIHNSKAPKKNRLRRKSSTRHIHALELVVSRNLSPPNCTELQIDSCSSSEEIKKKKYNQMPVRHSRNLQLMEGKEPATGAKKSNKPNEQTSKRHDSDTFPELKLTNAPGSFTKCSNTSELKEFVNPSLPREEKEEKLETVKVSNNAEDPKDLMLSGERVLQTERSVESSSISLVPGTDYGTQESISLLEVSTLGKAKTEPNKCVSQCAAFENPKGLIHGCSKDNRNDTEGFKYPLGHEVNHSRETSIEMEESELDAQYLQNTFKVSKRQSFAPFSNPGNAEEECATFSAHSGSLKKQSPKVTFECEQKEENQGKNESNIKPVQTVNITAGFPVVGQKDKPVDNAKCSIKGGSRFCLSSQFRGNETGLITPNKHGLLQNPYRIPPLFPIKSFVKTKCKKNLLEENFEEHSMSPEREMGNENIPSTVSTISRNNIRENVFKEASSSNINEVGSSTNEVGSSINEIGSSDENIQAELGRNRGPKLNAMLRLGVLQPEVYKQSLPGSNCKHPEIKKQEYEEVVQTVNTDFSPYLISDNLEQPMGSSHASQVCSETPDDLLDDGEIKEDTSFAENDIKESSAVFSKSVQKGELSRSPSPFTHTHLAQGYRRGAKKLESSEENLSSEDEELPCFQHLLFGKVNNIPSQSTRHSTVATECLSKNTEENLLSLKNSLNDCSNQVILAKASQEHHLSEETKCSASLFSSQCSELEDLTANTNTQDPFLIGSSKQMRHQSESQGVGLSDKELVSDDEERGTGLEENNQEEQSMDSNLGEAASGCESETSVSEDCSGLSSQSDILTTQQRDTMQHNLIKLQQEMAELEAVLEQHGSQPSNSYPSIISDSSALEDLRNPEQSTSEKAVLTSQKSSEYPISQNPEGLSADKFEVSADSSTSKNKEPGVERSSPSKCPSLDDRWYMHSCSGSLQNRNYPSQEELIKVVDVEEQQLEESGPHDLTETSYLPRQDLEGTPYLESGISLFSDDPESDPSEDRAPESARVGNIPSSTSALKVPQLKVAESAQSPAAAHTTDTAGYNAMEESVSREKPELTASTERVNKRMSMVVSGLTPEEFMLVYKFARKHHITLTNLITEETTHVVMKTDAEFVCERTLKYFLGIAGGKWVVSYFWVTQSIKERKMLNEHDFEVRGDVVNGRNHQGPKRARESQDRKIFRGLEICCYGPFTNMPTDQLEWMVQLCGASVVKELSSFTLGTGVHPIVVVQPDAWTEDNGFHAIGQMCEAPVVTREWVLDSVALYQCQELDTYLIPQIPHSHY
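Compounds were incubated for 12 min at room temperature with a complex of 100 nM fluorescein-tagged pBACH1 decapeptide and 250 nM His-tagged BRCT protein. Buffer was phosphate pH 7.3 with EDTA, DTT and Tween 20. Disruption of binding lowers the polarization signal.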
DNA Pol III inh = inhibitors of bacterial DNA polymerase III holoenzyme; reconstituted DNA polymerase III holoenzyme replication, biochemical; Potency, µM (series often up to 57.1 µM), for the others: at the highest dose activity change, negative = inhibition; 0.25% of 71,000 active; note: potency is the fitted concentration of half-maximal effect; % is set by controls: 0 for no effect and ±100 for the full control effect
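Reconstituted *E. coli* holoenzyme (0.35 nM Pol III, 1 nM beta, 154 nM SSB, 2 nM primase) was preincubated with compound for 15 min at RT. Synthesis on 1.4 nM ssM13Gori ran 35 min, then was stopped with PicoGreen/EDTA and read as dsDNA fluorescence.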
Tau filament bind = binds recombinant human tau filaments. recombinant tau filaments, thioflavin S fluorescence, 15 h; filaments grown with octadecylsulfate alongside compound. Potency, µM (highest dose often 57.1 µM), inactives show at the top dose activity change, negative = inhibition. 2% of 71,000 active. AID 596;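 note: potency is the fitted concentration of half-maximal effect; % is set by controls: 0 for no effect and ±100 for the full control effect; actives lower thioflavin S fluorescence by blocking filaments or displacing dye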
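Thioflavine S fluorescence (ex 450, em 510 nm) reports filaments formed from 1 uM human tau plus 30 uM ODS over 15 h at 37 C (10 mM HEPES pH 7.4, 100 mM NaCl, 5 mM DTT); compounds displacing dye or blocking filaments lower signal.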
15-hLO inh = 15-hLO (ALOX15) enzyme inhibition. Potency, µM (doses to about 57.1 µM), without a hit: at the highest dose activity change, negative = inhibition, most hits filed as inhibitors. 1.4% of 74,000 active. P16050. purified 15hLO-1, xylenol orange hydroperoxide absorbance; note: potency is the fitted concentration of half-maximal effect; % is set by controls: 0 for no effect and ±100 for the full control effect; nearly all actives have a fitted effect of over 55% in size
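Inhibition is scored from a chromogenic endpoint. After 15 min enzyme-compound contact, arachidonic acid (50 uM final) reacts 6 min with 40 nM 15hLO-1 at room temperature, then Fe-XO reagent is added for 30 min and absorbance ratio recorded.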
BRCT PPI red = disrupts BRCA1 BRCT binding to phosphoprotein, red fluorophore readout; Potency, µM (titrated, usually from 76.9 µM), without a hit: top-dose activity change, negative = inhibition, hits mostly inhibitors; 0.03% of 75,000 active; AID 892; BRCT-phosphopeptide binding, red fluorescence polarization; note: % is set by controls: 0 for no effect and ±100 for the full control effect
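Fluorescence polarization: 100 nM His-tagged BRCA1 BRCT with 100 nM TAMRA-labelled phospho-BACH1 decapeptide, phosphate buffer pH 7.3 with 150 mM NaCl, DTT, 0.01% Tween 20; 12 min RT. Binding inhibition seen as FP decrease.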
YjeE inh = displaces an ADP probe from E. coli YjeE (TsaE); Potency, µM; 0.05% of 71,000 active; purified YjeE enzyme, qHTS inhibition assay; P0AF67; AID 605
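Fluorescence polarization of a BODIPY Texas Red–ADP probe (2 uM) bound to purified YjeE (10 uM) was read after 15 min room-temperature incubation with compounds. Loss of polarization marks inhibitors; ADP serves as titrated control.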
Numbers without * were called inactive; [ ] = remark or other dose. Compounds with a hit are over-represented: about 3.3% of the library has one in this group of screens. Calls come from the whole dose curve; as a rule, active = well fitted curve in the direction sought with a large enough effect; inconclusive = small, poorly fitted or top-dose-only effect, or another doubt; inactive = no such curve, though single readings can be large; an effect the other way counts as inactive or inconclusive.

Screening Cc1ccc(S(=O)(=O)Oc2ccc(N=Nc3ccc(-c4ccc(N=Nc5c(O)ccc6cc(S(=O)(=O)O)cc(S(=O)(=O)O)c56)c(C)c4)cc3C)cc2)cc1 returned BRCT inh green 7%, DNA Pol III inh 32µM*, Tau filament bind 0.01µM*, 15-hLO inh inconclusive, BRCT PPI red 3% and YjeE inh inactive.
For COc1ccc(-c2oc(/N=C/N3CCOCC3)c(C#N)c2-c2ccc(OC)cc2)cc1 the results were BRCT inh green 0%, DNA Pol III inh -1%, Tau filament bind 1µM*, 15-hLO inh -30%, BRCT PPI red 0% and YjeE inh inactive.
`COC(=O)[C@@]1(Cc2ccc(OC)cc2)[C@H]2c3cc(C(=O)N(C)C)n(Cc4nc5ccccc5[nH]4)c3C[C@H]2CN1C(=O)c1ccccc1` gave BRCT inh green 33%, DNA Pol III inh -3%, Tau filament bind 2%, BRCT PPI red 1% and YjeE inh inactive.
`CN(C)c1ccc(N=Cc2ccco2)cc1` gave BRCT inh green 0%, DNA Pol III inh 0%, Tau filament bind 13µM*, 15-hLO inh inconclusive, BRCT PPI red -1% and YjeE inh inactive.
`Cc1ccc(C2CC(=O)N3CN(c4ccc(Br)cc4)CSC3=C2C#N)o1` (stereo unspecified) gave BRCT inh green -2%, DNA Pol III inh -11%, Tau filament bind inconclusive, 15-hLO inh 2.5µM*, BRCT PPI red -4% and YjeE inh inactive.
Screening N#Cc1c(N)oc(-c2ccco2)c1-c1ccco1 returned BRCT inh green -6%, DNA Pol III inh -10%, Tau filament bind 146%, 15-hLO inh 25µM*, BRCT PPI red -4% and YjeE inh inactive.
`Cc1onc(-c2ccccc2Cl)c1C(=O)Nc1ccc(-n2nncc2C(C)(C)C)cc1` gave BRCT inh green -1%, DNA Pol III inh -1%, Tau filament bind 25µM*, 15-hLO inh -4%, BRCT PPI red 0% and YjeE inh inactive.
`Nc1ccccc1NC1=CC(=O)CC(c2ccco2)C1` (stereo unspecified) gave BRCT inh green 0%, DNA Pol III inh -6%, Tau filament bind 16µM*, 15-hLO inh inconclusive, BRCT PPI red 0% and YjeE inh inactive.
COc1ccccc1Nc1cc(C(=O)NCCCN2CCOCC2)c2ccccc2n1 was read as BRCT inh green -2%, DNA Pol III inh -2%, Tau filament bind -20%, 15-hLO inh -2%, BRCT PPI red 0% and YjeE inh inactive.
Screening COC(=O)c1ccc(C(NC(=O)OCc2ccccc2)/C(F)=C/[C@@H](C)C(=O)NCc2nc3ccccc3s2)cc1 (stereo partly specified) returned BRCT inh green 1%, DNA Pol III inh 2%, Tau filament bind inactive, 15-hLO inh 3%, BRCT PPI red -1% and YjeE inh inactive.
For COc1cccc(N=Cc2ccc(O)cc2O)c1 the results were BRCT inh green 2%, DNA Pol III inh 0%, Tau filament bind 32µM*, 15-hLO inh -18%, BRCT PPI red -1% and YjeE inh inactive.
`COc1ccc2nc(N3CCCC3)c(C#N)cc2c1` gave BRCT inh green -11%, DNA Pol III inh -7%, Tau filament bind inactive, 15-hLO inh inconclusive, BRCT PPI red -1% and YjeE inh inactive.
Screening O=NN(Cc1ccc(Cl)cc1)[C@@H](C(=O)O)c1ccccc1 returned BRCT inh green -2%[15.4 µM], DNA Pol III inh -10%[11.4 µM], Tau filament bind 3%[11.4 µM], 15-hLO inh 2%[11.4 µM], BRCT PPI red -1%[15.4 µM] and YjeE inh inactive.
`Cc1ccc(S(=O)(=O)n2c3ccccc3c3nnc(C(=O)c4ccccc4)nc32)cc1` gave BRCT inh green -4%[15.4 µM], 15-hLO inh 0%[11.4 µM] and BRCT PPI red 0%[15.4 µM].

Source: PubChem BioAssay (National Center for Advancing Translational Sciences (NCATS))
